The list is not random: actives were taken first. Their share in the collection is about 1.1%.
PrPC surface inh – reduces human prion protein on the cell surface; P04156; cell surface PrPC, TR-FRET read-out; inhibition, % at 13.8 µM; 370,000 tested, 0.43% active; AID 720596; in the data active = inhibition above about 24%
BJeLR viability – BJeLR cell viability loss | 300,000 tested, 0.17% active | BJeLR (HRASV12) viability, CellTiter-Glo ATP luminescence, 48 h | AID 1554 | inhibition, % (no concentration beside the values); in the data active = inhibition above about 50%
VHR inh abs – DUSP3 (human) phosphatase inhibition; P51452; 290,000 tested, 0.52% active; inhibition, % at 13.3 µM; recombinant VHR phosphatase, pNPP absorbance; in the data active = inhibition above about 50%
Target sequence (P51452 whole entry, looked up): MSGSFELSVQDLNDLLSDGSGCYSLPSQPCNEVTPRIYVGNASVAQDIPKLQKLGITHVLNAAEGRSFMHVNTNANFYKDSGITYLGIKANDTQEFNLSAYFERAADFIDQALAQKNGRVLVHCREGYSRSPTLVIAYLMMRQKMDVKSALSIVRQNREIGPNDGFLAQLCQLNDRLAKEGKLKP
SARS 3CLpro inh – SARS-CoV 3CLpro protease inhibition; P0C6X7; recombinant SARS-CoV 3CLpro, quenched FRET peptide cleavage; inhibition, % at 6 µM; 290,000 tested, 0.14% active; AID 1706; in the data active = inhibition above about 12%
A number is an active result; . = inactive; / = no result given.

SMILES | PrPC surface inh | BJeLR viability | VHR inh abs | SARS 3CLpro inh
O=C(N/N=C/c1cc([N+](=O)[O-])ccc1N1CCNCC1)c1ccc([N+](=O)[O-])cc1 | . | . | 52.1 | .
O=C(OCc1ccccc1)c1ccc(NCc2cc(O)ccc2O)cc1 | 46.1 | / | / | /
COc1ccccc1N1CCN(C2CCCN(C(=O)CCC(=O)N(C)C)C2)CC1 (stereo unspecified) | . | . | . | .
Nc1nc(CN2CCN(Cc3ccccc3)CC2)nc(N2CCCc3ccccc32)n1 | . | . | 54 | .
CCOCCn1c(N2CCCC2)nc2c1c(=O)[nH]c(=O)n2C | . | . | . | .
Oc1c(Br)cc(Br)cc1Br | . | / | / | /
c1ccc2nc(-c3nc4ccccc4o3)ccc2c1 | . | 53.4 | . | .
CC1CCCCN1CCCNC(=O)CN1C(=O)c2cccnc2Oc2ccccc21 (stereo unspecified) | . | . | 55.6 | .
COc1ccc(S(=O)(=O)N2CCOCC2)cc1NC(=O)CCNC(=O)c1ccc(Cl)cc1 | . | / | / | /
COC(=O)[C@]12C[C@H](CC(=O)NCCCN3CCCC3=O)C(=O)N(Cc3cccc4ccccc34)C1=C[C@H](C1CCCC1)O[C@@H]2C | . | / | / | /
CCc1nc2ccc(C(=O)NCc3ccccc3OC)cn2c1N(C)Cc1ccc(N(C)C)cc1 | . | / | / | /
COc1ccccc1N1CCN(C2CCCN(C(=O)CCn3cncn3)C2)CC1 (stereo unspecified) | . | . | 57.1 | .
O=C(NNc1ccc(-c2csnn2)cc1)c1ccccc1C(F)(F)F | . | . | . | .
O=C([C@H]1O[C@@H](n2ccc(=O)[nH]c2=O)[C@H](O)[C@@H]1O)N1CCSC1 | . | / | / | /
COc1ccccc1NS(=O)(=O)c1ccc2c(c1)OCCO2 | . | . | 58 | .
CCOc1ccccc1C1C(C#N)=C(N)SC(N)=C1C#N | 47 | . | . | .
O=C(Nc1ccccc1)Nc1cc(Cl)cc(Cl)c1 | . | . | . | .
CC(Sc1cccc2cccc(C(=O)O)c12)C(=O)O (stereo unspecified) | . | . | . | .
C=CCN1C(=O)/C(=C2/Sc3ccccc3N2CCCS(=O)(=O)O)SC1=S | . | . | 50.5 | .
CC(C)CC(C(=O)NC1CCCCC1)N(Cc1ccccc1)C(=O)c1snc(C(N)=O)c1N (stereo unspecified) | . | . | 58 | .
Cc1ccc(-c2c(C)n([O-])c3c([n+]2=O)CCCCC3)cc1 | . | . | . | .
O=C(c1ccc(Br)o1)N1CCN(C23CC4CC(CC(C4)C2)C3)CC1 | . | . | 55.5 | .
COc1ccc(CCN(C)Cc2c(O)ccc3ccccc23)cc1OC | . | . | 58.2 | .
Cc1cccc(C(=O)N[C@H](C(=O)Nc2nnc(C3CC3)s2)C(C)C)c1 | . | . | . | .
O=C1c2ccc(Br)cc2C(=O)N1c1ccc(Cl)cn1 | . | . | . | .
SMILES | PrPC surface inh | BJeLR viability | VHR inh abs | SARS 3CLpro inh
O=S1(=O)c2ccc(N3CCCC3)cc2Oc2ccccc2CN1Cc1cn(Cc2ccc(F)cc2)nn1 | . | / | / | /
CCOc1ccc(C2C(C#N)=C(N)SC(N)=C2C#N)cc1OC | / | . | . | .
COc1ccc(-c2c(C)n([O-])c3c([n+]2=O)CCCC3)cc1 | . | . | 52 | .
CSc1ccccc1OCc1cc(C(=O)NC2CCc3ccccc32)no1 (stereo unspecified) | . | . | 51 | .
COc1cc(NC(=O)c2cccs2)c(OC)cc1NC(=O)CCC(=O)Nc1ccc2ncccc2c1 | . | 58 | . | .
Cc1ccc(/C=N/Nc2nncc(-c3ccccc3)n2)o1 | . | . | . | .
CC1(C(=O)NS(=O)(=O)c2ccccc2Cl)CCN1C(=O)c1cccc2ccccc12 (stereo unspecified) | . | / | / | /
COc1ccc(C)cc1Nc1c2c(nc3ccccc13)CCC2 | . | 56 | . | .
CC(=O)Nc1nnc(-c2ccc3c(c2)CCCC3)o1 | . | . | . | .
O=C(NCCCN1CCOCC1)c1ccc2c(c1)N(Cc1cccc(Cl)c1)C(=O)c1ccccc1S2=O (stereo unspecified) | . | . | . | .
COc1ccc(/C(O)=C2/C(=O)C(=O)N(Cc3cccnc3)C2c2ccncc2)cc1F (stereo unspecified) | . | . | . | .
N#Cc1ccc(-c2nc3ccc(Br)cn3c2Cc2cccc(Cl)c2)cc1 | . | / | / | /
O=C(c1ccco1)N1CCN(C(=O)c2ccc(Br)o2)CC1 | . | / | / | /
CC1(C)NC(=O)N(CCCOc2ccccc2Br)C1=O | . | . | 51.2 | .
CCCc1cc(=O)oc2cc(OCC(=O)NCc3ccccn3)ccc12 | . | . | . | .
COc1ccc(Cl)cc1N(CC(=O)Nc1ccccc1C(=O)N1CCCC1)S(C)(=O)=O | . | . | 57.6 | .
Cc1cc(C)c2nc(SCC(=O)NC(=O)c3cccn3C)cc(C)c2c1 | . | . | . | .
COc1cccc(/C=N/Nc2ncnc3scc(-c4ccccc4)c23)c1O | . | 70.1 | . | .
O=C1CCC([N+](=O)[O-])C(c2ccc(C(F)(F)F)cc2)N1 (stereo unspecified) | . | . | / | /
Cc1nc(C)c(-c2csc(Nc3ccc(N)cc3)n2)s1 | . | . | 57 | .
CC(=O)C1=CCC(c2ccc(C)o2)N(S(=O)(=O)c2ccc(C)cc2)C1 (stereo unspecified) | . | / | / | /
Cc1ccccc1OCC(=O)NCCNC(=O)c1ccccn1 | . | . | 54.4 | .
CCOC(=O)c1cnc[nH]c1=O | . | / | / | /
CCC1(CC)Cc2ccccc2-c2nc(NN)[nH]c(=O)c21 | . | . | . | .
Cc1[nH]n(-c2ccc([N+](=O)[O-])cc2)c(=O)c1C=NCCc1c[nH]c2ccccc12 | . | . | 55.4 | .
SMILES | PrPC surface inh | BJeLR viability | VHR inh abs | SARS 3CLpro inh
Cc1cc(C)n(-c2cc(C(=O)O)cc(C(=O)O)c2)n1 | . | . | 53.0 | .
COc1cccc(/C=N/Nc2ncnc(Cl)c2N)c1O | . | 56.4 | . | .
COc1ccccc1N1CCN(C2CCCN(C(=O)C3=NN(C)C(=O)CC3)C2)CC1 (stereo unspecified) | . | . | 52.1 | .
CC(=O)N1CCCc2cc(S(=O)(=O)N3CCCC(C(=O)Nc4cccc(C)c4)C3)ccc21 (stereo unspecified) | . | . | 54 | .
CCCSc1nc2cc(OC)c(OC)cc2c(=N)n1CCCN1CCOCC1 | . | . | . | .
O=C(O)CCC(=O)N1N=C(c2ccc(Br)cc2)CC1c1ccc(Br)cc1 (stereo unspecified) | . | . | 56 | .
CCCCN(C(C)=O)c1c(CC)nc2ccc(C(=O)NCCCN(C)C)cn12 | . | / | / | /
CC(N)c1csc(Nc2ccc(C(=O)c3ccccc3)cc2)n1 (stereo unspecified) | . | / | / | /
Cc1cc(C(O)c2ncc(-c3ccc(Cl)cc3)[nH]2)ccc1F (stereo unspecified) | . | / | / | /
O=c1[nH]nc(-c2ccccc2)c2ccccc12 | . | . | . | .
CCN1C(=O)[C@H]2[C@@H](c3ccc(C)cc3)N[C@]3(CCCN(Cc4cccn4C)C3=O)[C@H]2C1=O | . | / | / | /
Cc1ccc2[nH]cc(C(=O)CCl)c2c1 | . | 53.9 | . | .
O=C(NCCCN1CCOCC1)c1ccc2c(c1)N(Cc1ccccc1)C(=O)c1ccccc1S2=O (stereo unspecified) | . | . | 60 | .
COc1cccc(C2=NOC(C(=O)N3CCc4ccccc4C3)C2)c1 (stereo unspecified) | . | . | 55 | .
CCCc1[nH]n(-c2ccc([N+](=O)[O-])cc2)c(=O)c1C=NCCc1c[nH]c2ccccc12 | . | . | . | .
